# Results as given in PubChem BioAssay (Tox21).
# Several values for one entry are separate records, joined by “and”; a condition that tells them apart may be missing. Equal values may be shown once. Inconclusive results are not listed. Entries that show only a call come without a potency. Where a structure was tested more than once in an assay, its records may differ in their call. Activity calls are given as the source filed them. Calls come from the whole dose curve; as a rule, active = well fitted activation curve with a large enough effect in the repeat runs; inconclusive = weak or mixed curves; inactive = flat fitted curve, though single readings scatter.
# Assay: A CellTox Green Cytotoxicity Assay to monitor cytotoxicity in HEK293 cells - 32 hour (AID 1224881); note: nearly all actives have a fitted effect of over 40% in size
# Conditions: CellTox Green fluorescence; series mostly up to 76.8 µM; cytotoxicity increase: at the top concentration
# From the text: National Center for Advancing Translational Sciences [NCATS]
# NIH Chemical Genomics Center [NCGC]
# U.S. Environmental Protection Agency [EPA]
# National Institutes of Environmental Health Sciences [NIEHS]
# National Toxicology Program [NTP]
# Cell-based models are critical for drug discovery. Determining the natural cytotoxic effects resulting from test compounds is an essential research activity. A CellTox Green Cytotoxicity Assay to monitor cytotoxicity in real time of continues cell culture during 40 hours of the compound treatment was used to screen Tox21 10K library compounds in Hek293 cells. CellTox Green Cytotoxicity Assay is a nonlytic, homogeneous, biofluorescent method to measure cytotoxicity in cell culture after experimental manipulation. The assay system uses a proprietary asymmetric cyanine dye that is excluded from viable cells but preferentially stains the dead cell's DNA. […] Viable cells produce no appreciable increases in fluorescence. Therefore, the fluorescence signal produced by the binding interaction with dead cell DNA is proportional to cytotoxicity.
# The mixture of Hek293 cell suspension and reagents were dispensed at 600cells/6 ul/well in 1536-well tissue culture treated black solid bottom plates using a Multidrop dispenser. After the assay plates were incubated at a 37 C/5% CO2 incubator for 5 hours, 23 nL of compounds dissolved in DMSO, positive and negative controls was transferred to the assay plate by a pintool work station. The plates were incubated at 37 C for 40 hours. The fluorescence intensity were measured at 0h, 8h, 16h, 24h, 32h and 40h time points using ViewLux plate reader during compound treatment.
# Potency is the fitted concentration of half-maximal effect.
SMILES,Potency,cytotoxicity increase
NCCNCCNCCNCCN,inactive,–
C=C1CC[C@H](O)CC1=C/C=C1\CCC[C@]2(C)[C@@H]([C@H](C)/C=C/[C@H](C)C(C)C)CC[C@@H]12,inactive,–
CCCCOCCO,inactive,–
C=C(C#N)C(=O)OCC,inactive,–
NCCc1ccc(O)c(O)c1,inactive,–
c1ccc2ccccc2c1,inactive,–
CCCCC(CC)COC(C)=O (stereo not given),inactive,–
CCCCC/C=C\C/C=C\CCCCCCCC(=O)OC,–,19% (inactive)
CC(=O)[C@@]1(O)CC[C@H]2[C@@H]3CCC4=CC(=O)CC[C@]4(C)[C@H]3CC[C@@]21C,inactive,–
CC1=C(CC(=O)O)c2cc(F)ccc2/C1=C\c1ccc(S(C)=O)cc1 (stereo not given),inactive,–
O=C1CCCCC1,inactive,–
COCC(C)O (stereo not given),inactive,–
OCC#CCO,inactive,–
C[C@@H]1O[C@@H](OC[C@H]2O[C@@H](Oc3c(-c4ccc(O)c(O)c4)oc4cc(O)cc(O)c4c3=O)[C@H](O)[C@@H](O)[C@@H]2O)[C@H](O)[C@H](O)[C@H]1O,inactive,–
O=C(Cl)c1c(Cl)c(Cl)c(C(=O)Cl)c(Cl)c1Cl,inactive,–
CC1(C)O[C@@H]2C[C@H]3[C@@H]4C[C@H](F)C5=CC(=O)CC[C@]5(C)[C@H]4[C@@H](O)C[C@]3(C)[C@]2(C(=O)CO)O1,–,1.6% [at 35.3 µM] (inactive)
Cc1cc(NS(=O)(=O)c2ccc(N)cc2)no1,inactive,–
CCOC(=O)[C@H](CCc1ccccc1)N[C@@H](C)C(=O)N1Cc2ccccc2C[C@H]1C(=O)O,inactive,–
O=C(c1ccc(O)cc1)c1ccc(O)cc1O,inactive,–
CCC(C)C=O (stereo not given),inactive,–

SMILES,Potency,cytotoxicity increase
O=[N+]([O-])c1cc(N(CCO)CCO)ccc1NCCO,inactive,–
Cc1cc(O)cc(C)c1Cl,inactive,–
CCCCC(CC)COC(=O)/C=C\C(=O)OCC(CC)CCCC (stereo not given),inactive,–
COC(=O)Nc1nc2ccc(Sc3ccccc3)cc2[nH]1,inactive,–
CN(C)c1cccc(O)c1,inactive,–
C=C(C)C(=O)OCCCCCC,inactive,–
O=c1c(-c2ccc(O)cc2)coc2cc(O)ccc12,inactive,–
S=c1nc[nH]c2nc[nH]c12,inactive,–
C=C(C)C(=O)OCC(CC)(COC(=O)C(=C)C)COC(=O)C(=C)C,inactive and 42.9 µM (active),–
OC[C@@H](O)[C@@H](O)[C@H](O)[C@@H](O)CO,inactive,–
Cc1ccc(N)c(S(=O)(=O)O)c1,inactive,–
NC(=O)NNc1ccccc1,inactive,–
c1ccc2[nH]cnc2c1,inactive,–
CCCCCCCCCCCCN,inactive and 43.6 µM (active),–
CCOC(=O)/C=C\C(=O)OCC,inactive,–
CN(C)c1ccc(C(=N)c2ccc(N(C)C)cc2)cc1,–,22.5% (inactive)
CCCCNC(N)=O,inactive,–
O=C(c1cc(O)c(O)c(O)c1)c1ccc(O)c(O)c1O,inactive,–
CC(C)n1c(/C=C/[C@@H](O)C[C@@H](O)CC(=O)O)c(-c2ccc(F)cc2)c2ccccc21,inactive,–
O=S(=O)(Oc1ccc(Cl)cc1Cl)c1ccccc1,inactive,–
